Data on 48 compounds can be found in PubChem BioAssay AID1345082 (National Center for Advancing Translational Sciences (NCATS), 2018).

SMILES strings stand for the structures. The campaign covered roughly 94,000 compounds. About 4,000 (4.3%) were called active. Inconclusive results (about 29%) are left out. This excerpt belongs to a sample that is enriched for actives. Unmarked numbers belong to inactive results. The call rests on the fitted dose curve; in most records, active means well fitted inhibition curve with a large enough effect; inconclusive means small, poorly fitted or top-dose-only effect; inactive means no such curve, though single readings can be large or run the other way.
On the % scale 0 is the no-effect control and ±100 the full control effect; potency means the concentration at half of the fitted maximal effect.

The assay in a line: Cytotoxic Profiling in NIH 3T3 Cell Line of Diverse Libraries Using Quantitative High-Throughput Screening. Further: nearly all actives have a fitted effect of over 55% in size. The conditions noted are these: NIH 3T3 viability, CellTiter-Glo ATP luminescence, 48-72 h; series mostly up to 96.7 µM; activity change, negative = cytotoxicity: at the top concentration. The method in brief: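 Cells were seeded at 400 per well, treated with pin-transferred compound, and kept 48 or 72 hr at 37 °C before CellTiter-Glo addition and luminescence imaging of cellular ATP.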
As to `COc1ccc(-c2cc(C[C@H]3CNCC[C@H]3CC(=O)NCCN(C)C)no2)cc1`, the “activity change, negative = cytotoxicity” value was -24.5% [at 174 µM]. Still for that read-out and setting: in the case of `Cc1nc2cnccn2c1C(=O)NC1CCCC1` it was -26.7% [at 138 µM].

Turning to `CC(C)c1noc(-c2ccn3c(CNC(=O)c4ccc5ccccc5n4)nnc3c2)n1`, the “activity change, negative = cytotoxicity” value was 0.0071%.

In the case of `Cc1cc(C)cc(-c2ccc(CN3CCCC(NC(=O)c4ccccc4)C3)cc2)c1` (stereo not drawn), the Potency is 22.4 µM (active). For the compound `COCc1cc(C[C@@H]2CC[C@H](O)[C@@H](CN(C)C)O2)no1`, the call was inactive. Consider `CC(=O)NC1(C)CCN(Cc2cccc(-c3ccc(C(=O)c4ccccc4)cc3)c2)C1` (stereo not drawn), for which the Potency is 35.5 µM (active).

For `CC(C)CN1C(=O)COC[C@@H]1[C@H](O)c1ccc(NC(=O)Cc2ccccc2)cc1`, the outcome was inactive. Consider `O=C(CC1COCCN1)N1CCC(OCc2cccnc2)CC1` (stereo not drawn), for which the “activity change, negative = cytotoxicity” value is -4.09%. The same measure, in the same setting: with `Cc1noc(-c2ccccc2OC2CCN(C(=O)c3cnccc3C)C2)n1` (stereo not drawn) the figure was -15.5%.

As for `Cc1nn2c(c1-c1ccccc1-c1ccccc1)N(CC1CC1)CCC2`, the Potency was 3.16 µM (active). Regarding `Cc1nc(-c2cn(C3CCCN(C(=O)c4sccc4C)C3)nn2)no1` (stereo not drawn), the compound was classed as inactive.

`CN(C)CCNC(=O)C[C@@H]1c2nc(NC(=O)c3ccc(C(C)(C)C)cc3)sc2C[C@@H]2[C@](C)(CO)[C@H](O)CC[C@]21C`: the Potency is 25.1 µM (active).

For the compound `COc1ccc(C2Cn3cnc(C(=O)N4CCC(C(=O)NC5CCCC5)CC4)c3CO2)cc1` (stereo not drawn), the outcome was inactive.

`Cc1cc(N2CCC(NC(=O)c3cccc(N(C)C)c3)C2=O)ccc1F` (stereo not drawn): the “activity change, negative = cytotoxicity” value is -13.1%. Take `CCc1cc(N2CCN(CC3(O)CCCNC3)CC2)ncn1` (stereo not drawn): the “activity change, negative = cytotoxicity” value is 1.73%. Still for that read-out and setting: with `COc1ncccc1Nc1ncc(-c2ccccc2)c2c1OCC2` the figure was -15% [at 138 µM]; with `O=C(Nc1ccc(Oc2ccccc2)cc1)O[C@@H]1CO[C@H]2[C@@H]1OC[C@@H]2NCC1CC1`, -28.6% [at 174 µM].

On to `O=C1NCc2ccccc2CC12CCN(CC1CCCCC1)C2` (stereo not drawn), for which the “activity change, negative = cytotoxicity” value was -13.4%. As to `CNc1nc(C(=O)NCc2ccc3[nH]c(-c4ccc(F)cc4)c(C)c3c2)cs1`, the Potency was 50.1 µM (active).

Regarding `CC(C)C(=O)N1CCC2(CC1)OC(=O)N(Cc1ccccc1F)C2(C)c1ccccc1` (stereo not drawn), the Potency was 44.7 µM (active). For the compound `COCc1nc(-c2ccc(OC3CNC3)cc2)no1`, the “activity change, negative = cytotoxicity” value is -1.51%. On to `O=C(NCc1ccccn1)c1ccc2oc(-c3cccnc3)nc2c1`, for which the “activity change, negative = cytotoxicity” value was -20.7%.

For `CCCCOC(=O)c1ccc(NC(=O)c2c(OC)cc(=O)n3c2CCCC3)cc1`, the compound was called inactive. Turning to `O=C(c1ccc2c(c1)OCO2)N1CCC(n2c(=O)[nH]c3ccccc32)CC1`, the “activity change, negative = cytotoxicity” value is -23%.

Regarding `O=C(C1CCN(Cc2ccccc2-c2ccccc2F)CC1)N1CCC(c2ccccc2)CC1`, the Potency is 31.6 µM (active). On the same count and under the same terms, with `O=C(c1ccnc(-c2nnc3ccc(N4CCOCC4)nn23)c1)N1CCCCC1` the figure was 20 µM (active). For `O=C(Nc1ccccc1)N1CCCC(c2nn(-c3ccccn3)c(=O)[nH]2)C1` (stereo not drawn), the “activity change, negative = cytotoxicity” value is -29.6%.

Consider `O=C(c1ccccc1F)N1CCC(c2nc(C3CCOCC3)no2)CC1`, for which the “activity change, negative = cytotoxicity” value was -23.9%. On the same count and under the same terms, with `Cc1ccc(CN2CCC3(Cc4ccccc4CNC3=O)C2)cc1` (stereo not drawn) the figure was -26.8%. As for `CC(C)(C)OCC1CN(Cc2cccs2)C(=O)c2cccnc2O1` (stereo not drawn), the “activity change, negative = cytotoxicity” value is -23.4%. The same measure, in the same setting: with `COc1nccnc1NC1CCN(C(=O)NCc2ccccc2)CC1` the figure was -21.9%. As for `CC1(C(=O)NCC2CCCO2)CCCc2cnc(Nc3ccccc3)nc21` (stereo not drawn), the “activity change, negative = cytotoxicity” value is -4.02% [at 138 µM]. Still for that read-out and setting: in the case of `COCC1CN(C(C)=O)CC12CCN(Cc1cccc(C#N)c1)CC2` (stereo not drawn) it was -2.07%.

For the compound `CCc1ccc(C(=O)NC2CCN(c3cnn(CC)c(=O)c3)CC2)cc1`, the “activity change, negative = cytotoxicity” value is -15.7%. Same read-out and setting: with `Cc1oc(-c2cc(F)ccc2F)nc1CN1CCN(c2ccccc2)CC1C` (stereo not drawn) the figure was -9.27%; with `CNC(=O)N1CCC(C2CCN(C(=O)CSC)C2)CC1` (stereo not drawn), -4.44%; with `COc1cccc(-c2cc(C(=O)N3CCN(C(C)=O)CC3)c3cnn(C)c3n2)c1`, -17.5%. On to `CCNC(=O)c1ccccc1-c1ccc(O)cc1`, for which the “activity change, negative = cytotoxicity” value was -8.82%. On the same count and under the same terms, in the case of `CCNc1cc(N2CCC(CCC(=O)Nc3ccc(C)cc3C)CC2)ncn1` it was -28%; in that of `CCN1C(=O)C2CC3(CCN(C(=O)c4cc5ccccc5[nH]4)CC3)CN2C1=O` (stereo not drawn), -24.2%; in that of `COc1cccc(CCC(=O)N2CCCC2c2nc(C3CCOCC3)no2)c1` (stereo not drawn), -6.83%. For the compound `COc1ccc(CNC(=O)c2c(C)sc3ccn(CC(C)C)c(=O)c23)cc1OC`, the “activity change, negative = cytotoxicity” value was -2.65%. On the same count and under the same terms, in the case of `CN(C)C(=O)c1cccnc1OC1CCN(C(=O)c2ccc(Br)o2)C1` (stereo not drawn) it was -2.28%. For the compound `CNC(=O)CCN(C)c1nccc(-c2ccc(C)nc2C)n1`, the “activity change, negative = cytotoxicity” value is -18.6%. As for `COC(=O)[C@@H]1Cc2c([nH]c3ccccc23)[C@H]2C[C@H](NCCNC(C)=O)C[C@@H](c3ccc(C)cc3)N21`, the Potency is 25.1 µM (active).

Turning to `O=C(c1ccoc1)N1CC(Oc2ccc(-c3nc(-c4ccccc4)no3)cc2)C1`, the “activity change, negative = cytotoxicity” value was -5.84%.

For the compound `COc1cccc(-c2cc(C(=O)Nc3cccc(F)c3)c3cnn(C)c3n2)c1`, the “activity change, negative = cytotoxicity” value was -21.1%. The same measure, in the same setting: in the case of `Cc1ccc(OCCC2CCN(C(=O)c3cnccc3C)C2)cc1` (stereo not drawn) it was -16.8%.
